# Reference: PubChem BioAssay AID1159580 (chemical genetic matrix, 2015)
# Out of some 5,500 compounds screened, about 2,000 (36%) were called active. Not shown: some 18% with an inconclusive outcome. The list shows a part of the results. Values without a mark were called inactive. Rule as the data show it: active = normalized growth mostly below about 0.91 (no sharp cut-off); inconclusive = no clear call, values can overlap the other calls; inactive = mostly above about 0.92.
# Test: chemical genetic growth profiling, strain panel (AID 1159580);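 also: tested at 20 µM; growth read once vehicle control cultures reached saturation at 30 °C; 1 = growth at the plate median or of vehicle wells; lower values mean less growth of the strain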
# Details: growth OD
smiles,measurement,setting,value
CCCOc1ccc2nc(NC(=O)OC)[nH]c2c1,normalized growth,"S. cerevisiae deletion strains, locus YJR075W, strain HOC1, active compounds read low",0.992
same,normalized growth,"S. cerevisiae deletion strains, locus YKL009W, strain mrt4, active compounds read low",0.99
same,normalized growth,"S. cerevisiae deletion strains, locus YKL068W, active compounds read low",0.995
same,normalized growth,"S. cerevisiae deletion strains, locus YKL085W, strain MDH1 (second series), active compounds read low",0.995
same,normalized growth,"S. cerevisiae deletion strains, locus YKL085W, strain MDH1, active compounds read low",0.995
same,normalized growth,"S. cerevisiae deletion strains, locus YKL160W, strain elf1, active compounds read low",1.02
same,normalized growth,"S. cerevisiae deletion strains, locus YKL190W, strain CNB1, active compounds read low",1.02
same,normalized growth,"S. cerevisiae deletion strains, locus YKR001C, strain vps1, active compounds read low",0.96
same,normalized growth,"S. cerevisiae deletion strains, locus YKR026C, strain gcn3, active compounds read low",1.02
same,normalized growth,"S. cerevisiae deletion strains, locus YKR091W, strain srl3, active compounds read low",1.01
same,normalized growth,"S. cerevisiae deletion strains, locus YLL001W, strain dnm1, active compounds read low",1.01
same,normalized growth,"S. cerevisiae deletion strains, locus YLL026W, active compounds read low",1.01
same,normalized growth,"S. cerevisiae deletion strains, locus YLL041C, strain sdh2, active compounds read low",1.01
same,normalized growth,"S. cerevisiae deletion strains, locus YLR027C, strain aat2, active compounds read low",1.01
same,normalized growth,"S. cerevisiae deletion strains, locus YLR039C, strain RIC1, active compounds read low",0.833
same,normalized growth,"S. cerevisiae deletion strains, locus YLR058C, strain SHM2, active compounds read low",0.99
same,normalized growth,"S. cerevisiae deletion strains, locus YLR102C, strain apc9, active compounds read low",0.981
same,normalized growth,"S. cerevisiae deletion strains, locus YLR113W, strain HOG1, active compounds read low",1.03
same,normalized growth,"S. cerevisiae deletion strains, locus YLR221C, strain rsa3, active compounds read low",1.01
same,normalized growth,"S. cerevisiae deletion strains, locus YLR258W, strain gsy2, active compounds read low",1.01
same,normalized growth,"S. cerevisiae deletion strains, locus YLR262C, strain YPT6 (second series), active compounds read low",0.955
same,normalized growth,"S. cerevisiae deletion strains, locus YLR262C, strain YPT6, active compounds read low",0.849
same,normalized growth,"S. cerevisiae deletion strains, locus YLR268W, strain sec22, active compounds read low",0.971
same,normalized growth,"S. cerevisiae deletion strains, locus YLR320W, strain mms22, active compounds read low",1.04
same,normalized growth,"S. cerevisiae deletion strains, locus YLR330W, strain CHS5, active compounds read low",0.989
same,normalized growth,"S. cerevisiae deletion strains, locus YLR342W, strain FKS1 (second series), active compounds read low",0.973
same,normalized growth,"S. cerevisiae deletion strains, locus YLR342W, strain FKS1, active compounds read low",1.03
same,normalized growth,"S. cerevisiae deletion strains, locus YLR357W, strain rsc2, active compounds read low",1.02
same,normalized growth,"S. cerevisiae deletion strains, locus YLR370C, strain arc18, active compounds read low",1.02
same,normalized growth,"S. cerevisiae deletion strains, locus YLR371W, strain rom2, active compounds read low",0.983
same,normalized growth,"S. cerevisiae deletion strains, locus YLR384C, strain iki3, active compounds read low",1.01
same,normalized growth,"S. cerevisiae deletion strains, locus YLR418C, strain cdc73, active compounds read low",0.878
same,normalized growth,"S. cerevisiae deletion strains, locus YML016C, strain PPZ1, active compounds read low",0.983
same,normalized growth,"S. cerevisiae deletion strains, locus YML032C, strain rad52, active compounds read low",0.982
same,normalized growth,"S. cerevisiae deletion strains, locus YML120C, strain ndi1, active compounds read low",1.02
same,normalized growth,"S. cerevisiae deletion strains, locus YML124C, strain tub3, active compounds read low",0.88 (active)
same,normalized growth,"S. cerevisiae deletion strains, locus YMR058W, strain fet3, active compounds read low",1.01
same,normalized growth,"S. cerevisiae deletion strains, locus YMR078C, strain ctf18, active compounds read low",0.979
same,normalized growth,"S. cerevisiae deletion strains, locus YMR125W, strain sto1, active compounds read low",1.02
same,normalized growth,"S. cerevisiae deletion strains, locus YMR129W, active compounds read low",1.02
same,normalized growth,"S. cerevisiae deletion strains, locus YMR205C, strain PFK2, active compounds read low",1.03
same,normalized growth,"S. cerevisiae deletion strains, locus YMR223W, strain ubp8, active compounds read low",0.96
same,normalized growth,"S. cerevisiae deletion strains, locus YMR231W, strain pep5, active compounds read low",1.01
same,normalized growth,"S. cerevisiae deletion strains, locus YMR263W, strain SAP30, active compounds read low",0.989
same,normalized growth,"S. cerevisiae deletion strains, locus YMR307W, strain GAS1, active compounds read low",0.844
same,normalized growth,"S. cerevisiae deletion strains, locus YNL067W, strain RPL9B, active compounds read low",1.01
same,normalized growth,"S. cerevisiae deletion strains, locus YNL071W, strain lat1, active compounds read low",1.02
same,normalized growth,"S. cerevisiae deletion strains, locus YNL128W, strain TEP1, active compounds read low",0.975
same,normalized growth,"S. cerevisiae deletion strains, locus YNL153C, strain GIM3, active compounds read low",0.438 (active)
same,normalized growth,"S. cerevisiae deletion strains, locus YNL183C, strain NPR1, active compounds read low",1.01
same,normalized growth,"S. cerevisiae deletion strains, locus YNL209W, strain ssb2, active compounds read low",1.02
same,normalized growth,"S. cerevisiae deletion strains, locus YNL233W, strain BNI4, active compounds read low",1.01
same,normalized growth,"S. cerevisiae deletion strains, locus YNL248C, strain rpa49, active compounds read low",1.02
same,normalized growth,"S. cerevisiae deletion strains, locus YNL250W, strain rad50, active compounds read low",0.98
same,normalized growth,"S. cerevisiae deletion strains, locus YNL271C, strain bni1, active compounds read low",0.986
same,normalized growth,"S. cerevisiae deletion strains, locus YNL298W, strain CLA4, active compounds read low",0.965
same,normalized growth,"S. cerevisiae deletion strains, locus YNL307C, strain MCK1, active compounds read low",0.972
same,normalized growth,"S. cerevisiae deletion strains, locus YNL322C, strain KRE1 (second series), active compounds read low",1
same,normalized growth,"S. cerevisiae deletion strains, locus YNL322C, strain KRE1, active compounds read low",1
same,normalized growth,"S. cerevisiae deletion strains, locus YNR049C, strain mso1, active compounds read low",1.01
same,normalized growth,"S. cerevisiae deletion strains, locus YNR052C, strain pop2, active compounds read low",0.977
same,normalized growth,"S. cerevisiae deletion strains, locus YOL006C, strain TOP1, active compounds read low",0.983
same,normalized growth,"S. cerevisiae deletion strains, locus YOL012C, strain htz1",0.822
same,normalized growth,"S. cerevisiae deletion strains, locus YOL147C, strain pex11, active compounds read low",0.975
same,normalized growth,"S. cerevisiae deletion strains, locus YOR001W, strain rrp6, active compounds read low",1.02
same,normalized growth,"S. cerevisiae deletion strains, locus YOR061W, strain CKA2, active compounds read low",0.992
same,normalized growth,"S. cerevisiae deletion strains, locus YOR069W, strain VPS5, active compounds read low",0.993
same,normalized growth,"S. cerevisiae deletion strains, locus YOR070C, strain gyp1, active compounds read low",1.01
same,normalized growth,"S. cerevisiae deletion strains, locus YOR080W, strain dia2, active compounds read low",1.02
same,normalized growth,"S. cerevisiae deletion strains, locus YOR083W, strain WHI5, active compounds read low",1.02
same,normalized growth,"S. cerevisiae deletion strains, locus YOR106W, strain vam3, active compounds read low",0.999
same,normalized growth,"S. cerevisiae deletion strains, locus YOR136W, strain idh2, active compounds read low",0.995
same,normalized growth,"S. cerevisiae deletion strains, locus YOR144C, strain elg1, active compounds read low",0.988
same,normalized growth,"S. cerevisiae deletion strains, locus YOR184W, strain ser1, active compounds read low",0.957
same,normalized growth,"S. cerevisiae deletion strains, locus YOR231W, strain MKK1, active compounds read low",1.07
same,normalized growth,"S. cerevisiae deletion strains, locus YOR265W, strain rbl2, active compounds read low",1.01
same,normalized growth,"S. cerevisiae deletion strains, locus YOR270C, strain vph1, active compounds read low",1.02
same,normalized growth,"S. cerevisiae deletion strains, locus YOR290C, strain snf2, active compounds read low",1.01
same,normalized growth,"S. cerevisiae deletion strains, locus YOR316C, strain cot1, active compounds read low",0.983
same,normalized growth,"S. cerevisiae deletion strains, locus YPL051W, strain arl3, active compounds read low",1.01
same,normalized growth,"S. cerevisiae deletion strains, locus YPL078C, strain atp4, active compounds read low",1.02
same,normalized growth,"S. cerevisiae deletion strains, locus YPL106C, strain sse1, active compounds read low",1.02
same,normalized growth,"S. cerevisiae deletion strains, locus YPL240C, strain hsp82, active compounds read low",1.01
same,normalized growth,"S. cerevisiae deletion strains, locus YPL241C, strain CIN2, active compounds read low",0.606 (active)
same,normalized growth,"S. cerevisiae deletion strains, locus YPL256C, strain CLN2, active compounds read low",1.02
same,normalized growth,"S. cerevisiae deletion strains, locus YPR119W, strain clb2, active compounds read low",0.987
same,normalized growth,"S. cerevisiae deletion strains, locus YPR141C, strain kar3, active compounds read low",0.993
same,normalized growth,"S. cerevisiae deletion strains, locus YPR163C, strain tif3, active compounds read low",0.982
same,normalized growth,"S. cerevisiae deletion strains, locus YPR167C, strain met16, active compounds read low",0.977
same,normalized growth,"S. cerevisiae deletion strains, strain wtn01, active compounds read low",0.967
same,normalized growth,"S. cerevisiae strains, strain wild type, active compounds read low",0.995
